# The list is not random: actives were taken first. Their share in the collection is about 2.4%.
# Arbovirus anti: blocks arbovirus infection; inhibition, % at 10 µM; 200,000 tested, 0.37% active; arbovirus infection cell-based antiviral screen; AID 1251; in the data active = inhibition above about 30%
# EP2 mod: modulators of human EP2 prostaglandin E2 receptor; P43116; EP2-expressing cells, cAMP HTRF FRET, PGE2 co-stimulation; induction, % at 25 µM; 260,000 tested, 0.83% active; AID 940;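 active = compounds whose cAMP rise, as percent of the full-agonist control response, exceeds 60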;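 also: rat C6 glioma line stably carrying human EP2 under a CMV promoter; the protocol text gives 20 µM as final concentration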
# EP2 antag: inhibitors of human EP2 prostaglandin E2 receptor; 260,000 tested, 0.52% active; P43116; inhibition, % at 25 µM; C6 glioma cells expressing human EP2, cAMP TR-FRET; cells stimulated with saturating PGE2;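 active = percent inhibition above 40 after rounding to a whole number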;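 also: rat C6 glioma host cells with rolipram phosphodiesterase inhibitor present; the protocol text gives 20 µM as final concentration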
# p97 ATPase inh: human p97 ATPase inhibition. AID 1481. 220,000 tested, 0.42% active. recombinant p97 ATPase, Kinase-Glo ATP luminescence, 3 h. P55072. inhibition, % at 8 µM; in the data active = inhibition above about 15%
# Hck Nef HTS: human Hck-Nef kinase inhibition; inhibition, % at 20 µM; 220,000 tested, 0.68% active; AID 463187; Recombinant Hck-YEEI plus Nef, Z-Lyte FRET kinase assay;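 active = Hck-Nef kinase inhibition above about 50%, limit read from the data; inactive = inhibition below that limit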
# Target sequence (P08631 whole entry, looked up): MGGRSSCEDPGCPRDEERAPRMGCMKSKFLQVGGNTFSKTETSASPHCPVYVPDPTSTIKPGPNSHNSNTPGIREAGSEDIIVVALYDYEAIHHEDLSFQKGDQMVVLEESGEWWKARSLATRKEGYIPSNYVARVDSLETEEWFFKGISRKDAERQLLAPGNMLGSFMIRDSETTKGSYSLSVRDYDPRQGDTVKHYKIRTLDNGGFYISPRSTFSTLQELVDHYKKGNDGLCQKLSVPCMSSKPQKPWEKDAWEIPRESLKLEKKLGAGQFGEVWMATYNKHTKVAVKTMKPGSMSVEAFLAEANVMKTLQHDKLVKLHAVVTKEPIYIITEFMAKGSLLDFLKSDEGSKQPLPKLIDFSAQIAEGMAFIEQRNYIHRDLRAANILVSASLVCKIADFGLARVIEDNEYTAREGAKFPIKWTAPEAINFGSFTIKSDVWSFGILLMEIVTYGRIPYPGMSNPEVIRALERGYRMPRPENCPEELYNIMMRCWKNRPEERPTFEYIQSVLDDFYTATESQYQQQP
# Hits are given with their value; i = inactive; nt = no result given; + = active, no number; ! = repeats disagree.
SMILES,Arbovirus anti,EP2 mod,EP2 antag,p97 ATPase inh,Hck Nef HTS
COCCN(C(=O)Cc1ccc(OC)cc1)c1nc2c(s1)CCc1c-2cnn1C,nt,i,i,nt,nt
N#Cc1c(N2C(=O)Nc3ccccc3N2O)sc2c1CCCCCC2,35,i,i,i,i
CCN(CC)C(=O)CSc1nnc2c3c4c(sc3ncn12)CCCC4,nt,i,i,nt,nt
O=C(Cc1cccs1)Nc1cccc(-c2nc3cc4ccccc4cc3[nH]2)c1,i,i,117.3,i,i
C[C@@H]1c2ccccc2Cn2cc3c(c21)C(=O)c1cccc(OP(=O)(O)OCc2ccccc2)c1C3=O,nt,i,41.6,nt,nt
CCC(c1nnnn1C1CCCC1)N(Cc1ccco1)Cc1cc2cc(C)ccc2[nH]c1=O (stereo unspecified),nt,69.3,i,nt,nt
CN1CCN(C(c2cc3cc4c(cc3[nH]c2=O)OCO4)c2nnnn2Cc2ccc(F)cc2)CC1 (stereo unspecified),nt,i,i,nt,nt
O=C1c2ccccc2[C@@H]([C@H]2c3ccccc3C(=O)c3cc(Br)ccc32)c2ccc(Br)cc21,nt,i,54,nt,nt
COC(=O)c1cc(-c2ccc(C(c3c(C)[nH][nH]c3=O)c3c(C)[nH][nH]c3=O)o2)ccc1Cl,nt,i,40.0,nt,nt
CCOC(=O)N1CCC(Nc2c(Nc3cccc(CC)c3)c(=O)c2=O)CC1,36,i,i,i,i
CC(C)=Cc1oc2ccc([N+](=O)[O-])cc2c1N1CC(C)OC(C)C1 (stereo unspecified),i,62,i,i,i
COC(=O)Cc1cc(=O)oc2cc(O)ccc12,i,i,i,i,102.3
O=C1Nc2ccccc2/C1=C/C(=O)c1cccs1,i,i,68.5,i,i
CCCOc1cccc(C2C(C(=O)c3ccco3)=C(O)C(=O)N2CCOC)c1 (stereo unspecified),nt,i,i,nt,nt
Cc1ccc(C)c2[nH]c(=O)c(CN(C(=S)NCC3CCCO3)C3CCCC3)cc12 (stereo unspecified),nt,i,i,nt,nt
CCOC(=O)CSc1nc2c(C)c(C)ccc2cc1C,nt,88,i,nt,nt
CCCCN(CCCC)c1nc(-c2ccncc2)nc2ccccc12,nt,68,i,i,i
N=c1sc2ccccc2n1CCS (tested in a mixture with another compound),nt,i,57,nt,nt
O=Cc1ccc(OCc2ccccn2)cc1,34,i,i,i,i
Nc1nc2c(nc(Br)n2C2OC3COP(=O)(O)O[C@@H]3C2O)c(=O)[nH]1 (stereo partly specified),nt,i,i,nt,nt
Cc1noc(C)c1C(=O)N[C@H](Cn1nnc2ccccc21)C(C)C,nt,i,nt,nt,nt
COC(=O)[C@]1(C)CCC[C@]2(C)c3ccc(C(C)C)cc3C(=O)CC12 (stereo partly specified),nt,i,i,nt,nt
Cc1cc(=O)oc2c(CN(CC(C)C)CC(C)C)c(O)ccc12,i,i,i,i,63
CCc1ccc2[nH]c(=O)c(CN(Cc3cccs3)C(CC)c3nnnn3C(C)(C)CC)cc2c1 (stereo unspecified),nt,60.8,i,nt,nt
C=CCNC(=S)N(Cc1ccccc1)Cc1ccccc1,i,61,i,i,i
SMILES,Arbovirus anti,EP2 mod,EP2 antag,p97 ATPase inh,Hck Nef HTS
CCS(=O)(=O)N1CCN(Cc2cn(CC(=O)N3CCCC3)c3ccccc23)CC1,nt,i,i,nt,nt
N#CCSc1nc(-c2ccccc2)c2cc(Cl)ccc2n1,i,i,i,i,i
CCNC(=O)c1cc2c(=O)n3ccccc3nc2n(Cc2ccc(C)cc2)c1=N,nt,i,i,nt,nt
COc1cc(C(O)CO)ccc1O (stereo unspecified),nt,i,i,nt,nt
COc1cccc(CNC(=O)C2CCN(c3nc4ccccc4n3C)CC2)c1,nt,i,nt,nt,nt
CN(C)[C@@H]1C(=O)C(C(=O)NCN2CCCC2)=C(O)[C@@]2(O)C(=O)C3=C(O)c4c(O)cccc4[C@@](C)(O)C3CC12 (stereo partly specified),i,i,i,23,i
CCO[P@]1(=O)OC[C@@H]2O[C@H](n3cnc4c(N)ncnc43)[C@H](O)[C@H]2O1,nt,101,i,nt,nt
COc1ccc(N2CCN(CC(=O)Nc3cc(F)ccc3C)CC2)cc1,nt,i,i,nt,nt
O=C(CN1C(=O)[C@@H]2CCCN2C(=O)c2ccccc21)NCc1ccccc1,nt,i,i,nt,nt
Cc1ccc(C2CC3(CC(C)(C)NC(=O)N3)Oc3cc(O)ccc32)cc1 (stereo unspecified),nt,i,i,nt,nt
C=CCn1c(-c2cccs2)nc2ccccc21,i,i,i,i,i
COc1ccc(CNC(=O)C(OC(=O)c2cc3sccc3n2C)c2ccccn2)cc1 (stereo unspecified),nt,i,i,nt,nt
COC(=O)c1sc(NC(=O)COc2ccc(Cl)c(C)c2)c(C#N)c1C,nt,i,i,nt,nt
O=c1sc2ccccc2n1CCc1ccccc1,nt,i,i,nt,nt
O=C(Nc1ccc2c(c1)OCO2)C1CCN(C(=O)c2ccccc2Cl)CC1,nt,i,i,nt,nt
CC(C)N1CCN(Cc2ccc(Sc3nncn3C)o2)CC1CCO (stereo unspecified),nt,66.3,i,i,i
COc1ccc(-n2c(-c3ccccc3)nc(=S)c3c2CCCC3)cc1,i,i,nt,i,i
Cc1sc2nc(C3CC3)n3c(=O)[nH]nc3c2c1C,nt,i,i,nt,nt
c1ccc2c(CN3CCN(Cc4c[nH]c5ccccc45)CC3)c[nH]c2c1,nt,i,62,nt,nt
CCOC(=O)c1[nH]c2ccccc2c1NC(=S)Nc1ccccc1C,i,i,i,i,i
Cc1cc(C)c(C(=O)/C=C/C=C/c2ccccc2)c(=O)[nH]1,i,i,i,i,i
CCOC(=O)CSc1nc2ccccc2c(=O)n1CC,i,i,i,i,i
C=CCn1c(=N)c(C#N)cc2c(=O)n3ccccc3nc21,i,i,i,i,i
CCN(CC)P(=O)(Nc1ccc(C)cc1Br)c1ccc(N(C)C)cc1NC(=O)c1ccco1 (stereo unspecified),i,64.6,i,i,i
Clc1ccc(-c2nnc3sc(-c4ccc(Br)o4)nn23)cc1,i,i,i,i,i
SMILES,Arbovirus anti,EP2 mod,EP2 antag,p97 ATPase inh,Hck Nef HTS
O=c1c2oc3ccccc3c2[nH]c(=S)n1-c1ccc(F)cc1,i,65,i,i,i
COC(=O)c1c(NC(C)=O)sc2c1CCCC2,i,i,i,i,i
CCCn1c2c(c(O)c(C(=O)Nc3nc4ccccc4s3)c1=O)CCCC2,43,i,i,i,i
CCOC(=O)CSc1nc2ccccc2c(=O)n1CC1CCCC1,i,62,i,i,i
COc1ccc(C(C(=O)NC2CCCCC2)N(C(=O)c2ccccn2)c2cccc(F)c2)c(OC)c1 (stereo unspecified),nt,i,i,nt,nt
CN(Cc1ccccc1)C(=O)CC(c1ccccc1)c1cc(Cl)ccc1O (stereo unspecified),i,61.3,nt,i,i
CC(=O)N(Cc1ccccc1)c1nc(-c2ccccc2)cs1,i,64,i,i,i
COc1ccccc1NC(=O)N(Cc1ccc(C)cc1)Cc1cc2cc3c(cc2[nH]c1=O)OCCO3,nt,i,i,nt,nt
COc1cccc(CN(Cc2ccncc2)C2CC(C)(C)NC(C)(C)C2)c1O,nt,i,i,nt,nt
CCN(CC)Cc1c(O)c(Cl)cc2c(C)cc(=O)oc12,i,i,i,i,+
Cc1ccc(C(=O)/C=C/c2ccc3c(c2)OCCO3)c(O)c1,nt,i,i,i,i
CC(C)(C)NC(=O)CSc1nc2cc3c(cc2cc1Cc1ccccc1)OCO3,nt,81,i,nt,nt
Ic1ccc2c(c1)N(c1ccccc1)c1cc(Nc3ccc4nc5ccc(I)cc5[n+](-c5ccccc5)c4c3)ccc1N2,nt,i,44.4,nt,nt
O=C1CCCc2ccccc2N1Cc1ccccc1Cl,i,i,i,i,i
CCOc1ccc(-n2c(=S)sc3c(=O)[nH]c(SCC(=O)N4CCC(C)CC4)nc32)cc1,i,62,i,i,i
COc1ccc(-c2cc(C(F)(F)F)nc(SCC(=O)NCc3ccccn3)n2)cc1OC,nt,i,i,nt,nt

# Compound activity from PubChem BioAssay.
